Test results: PubChem BioAssay (NCATS)
Records with an inconclusive call do not appear. Activity calls are given as the source filed them. Calls come from the whole dose curve; as a rule, active = well fitted inhibition curve with a large enough effect; inconclusive = small, poorly fitted or top-dose-only effect, or effect the other way; inactive = flat fitted curve, though single readings scatter.

What follows are compounds tested against D(1A) dopamine receptor (Homo sapiens) (UniProt P21728) (assay: HTS Assay for Allosteric Agonists of the Human D1 Dopamine Receptor: Primary Screen for Antagonists (AID 488983; note: nearly all actives have a fitted effect of over 65% in size)). Conditions: D1 receptor cell assay, antagonist mode, qHTS titration; series mostly up to 41.8 µM; activity change, negative = inhibition: at the top concentration.
Source text: Dopamine receptors (DARs) are involved in the etiology and/or therapy of a number of neuropsychiatric and endocrine disorders. For instance, all receptor-based antiparkinsonian drugs work via stimulating the […] DAR subtype whereas all FDA-approved antipsychotic agents are antagonists of this receptor. […] There are three different types of allosteric modulators that we are seeking, two of which will stimulate or augment receptor signaling, allosteric agonists and potentiators, while the third, allosteric antagonists, will attenuate receptor signaling. The present primary screening assay measures compound agonism by tracking calcium flux in a […], inducible Hek293 Trex D1 cell line.
Freshly passaged cells are plated in 1536 well black, clear bottom plates at a density of 4000 cells/well in 3 ul of complete media containing 1x tetracycline inducer. After an overnight incubation at 30 C in 5% CO2, cells are loaded with 2 ul of the no wash Calcium Assay Kit (ABD Bioquest) and incubated at room temperature for 30 to 90 minutes. A 10 cycle (1 second/cycle) baseline measurement is taken and then the FDSS online 1536 pintool delivers 23 nl of compound library (as well as dopamine controls) to the plate. The plate is measured for kinetically at 1 cycle/sec for 180 seconds and is considered to be the agonist portion of the assay (eg, compounds which activate a positive calcium response during this portion are flagged as potential agonists). Following the 180 second read, 1 ul of an EC80 of dopamine is delivered by an onboard pipette head. Measurements are taken kinetically for an additional 180 seconds.
% is set by controls: 0 for no effect and ±100 for the full control effect; potency is the fitted concentration of half-maximal effect.

D(1A) dopamine receptor (Homo sapiens), sequence (P21728 whole entry, looked up): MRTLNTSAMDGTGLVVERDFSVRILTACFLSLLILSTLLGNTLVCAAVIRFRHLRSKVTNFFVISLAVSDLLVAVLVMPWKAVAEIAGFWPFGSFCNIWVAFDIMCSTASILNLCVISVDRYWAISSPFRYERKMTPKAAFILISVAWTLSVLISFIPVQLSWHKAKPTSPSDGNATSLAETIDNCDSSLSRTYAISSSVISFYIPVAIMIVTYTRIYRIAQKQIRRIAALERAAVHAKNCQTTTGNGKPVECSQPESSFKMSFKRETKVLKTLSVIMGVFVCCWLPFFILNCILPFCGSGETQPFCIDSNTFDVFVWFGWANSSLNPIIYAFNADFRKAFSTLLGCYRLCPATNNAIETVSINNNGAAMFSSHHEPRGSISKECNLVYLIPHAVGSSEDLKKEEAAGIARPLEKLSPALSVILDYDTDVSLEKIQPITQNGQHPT

Row | SMILES | activity change, negative = inhibition | Potency
1 | CC(COc1ccccc1)N(CCCl)Cc1ccccc1 (stereo not given) | 29.7% (inactive) | –
2 | CCN1CCCC1CNC(=O)c1cc(S(=O)(=O)CC)c(N)cc1OC (stereo not given) | -20.8% (inactive) | –
3 | COc1cc2nc(N(C)CCCNC(=O)C3CCCO3)nc(N)c2cc1OC (stereo not given) | -12.6% (inactive) | –
4 | CN(C)CCC=C1c2ccccc2C=Cc2ccccc21 | – | 1 µM (active)
5 | COc1nc(C)nc(Cl)c1NC1=NCCN1 | 9.06% (inactive) | –
6 | CS(=O)(=O)Nc1ccc([N+](=O)[O-])cc1Oc1ccccc1 | 5.42% (inactive) | –
7 | NCCS(=O)(=O)O | 2.06% (inactive) | –
8 | CN1C2CCC1CC(OC(=O)C(CO)c1ccccc1)C2 (stereo not given) | – | inactive
9 | COC(=O)Nc1nc2ccc(C(=O)c3cccs3)cc2[nH]1 | -6.38% (inactive) | –
10 | Nc1c2c(nc3ccccc13)CCCC2 | -16.9% (inactive) | –
11 | Cn1cnc2c1c(=O)[nH]c(=O)n2C | -6.18% (inactive) | –
12 | CCOC(=O)Nc1ccc(NCc2ccc(F)cc2)nc1N | -14.8% (inactive) | –
13 | CCCNCC(O)COc1ccccc1C(=O)CCc1ccccc1 (stereo not given) | – | 10 µM (active)
14 | COc1ccccc1OCCNCC(O)COc1cccc2[nH]c3ccccc3c12 (stereo not given) | – | 8.91 µM (active)
15 | CN(C)c1nc(N(C)C)nc(N(C)C)n1 | -4.23% (inactive) | –
16 | COc1ccc(CCN(C)CCCC(C#N)(c2ccc(OC)c(OC)c2)C(C)C)cc1OC (stereo not given) | -26% (inactive) | –
17 | Cc1cn([C@H]2C[C@H](N=[N+]=[N-])[C@@H](CO)O2)c(=O)[nH]c1=O | 16.4% (inactive) | –
18 | CN(C)CCOC(c1ccccc1)c1ccccc1 | -8.97% (inactive) | –
19 | NC(=O)OCC(COC(N)=O)c1ccccc1 | 8.49% (inactive) | –
20 | CCC1(c2ccccc2)C(=O)NCNC1=O | 3.96% (inactive) | –

Row | SMILES | activity change, negative = inhibition | Potency
21 | Clc1ccc(C(c2ccccc2Cl)C(Cl)Cl)cc1 (stereo not given) | 5.87% (inactive) | –
22 | O=c1[nH]cc(F)c(=O)[nH]1 | 7.87% (inactive) | –
23 | O=C(C1CCCCC1)N1CC(=O)N2CCc3ccccc3C2C1 (stereo not given) | 0.409% (inactive) | –
24 | COc1ccc2[nH]cc(CCNC(C)=O)c2c1 | -6.08% (inactive) | –
25 | CN1CCC(=C2c3ccccc3CC(=O)c3sccc32)CC1 | – | 2 µM (active)
26 | CN(C)C(=O)C(CCN1CCC(O)(c2ccc(Cl)cc2)CC1)(c1ccccc1)c1ccccc1 | -18.7% (inactive) | –
27 | Cc1cn([C@H]2C=C[C@@H](CO)O2)c(=O)[nH]c1=O | 11% (inactive) | –
28 | CC[N+](CC)(CC)CCOc1cccc(OCC[N+](CC)(CC)CC)c1OCC[N+](CC)(CC)CC | -13% (inactive) | –
29 | Clc1ccc2nsnc2c1NC1=NCCN1 | -1.42% (inactive) | –
30 | CC1COc2c(N3CCN(C)CC3)c(F)cc3c(=O)c(C(=O)O)cn1c23 (stereo not given) | 3.1% (inactive) | –
31 | Nc1nc2c(ncn2COC(CO)CO)c(=O)[nH]1 | 10.7% (inactive) | –
32 | COc1cc2c(c(OC)c1OC)-c1ccc(OC)c(=O)cc1[C@@H](NC(C)=O)CC2 | 0.131% (inactive) | –
33 | COc1ccc(C2CNC(=O)C2)cc1OC1CCCC1 (stereo not given) | 11.1% (inactive) | –
34 | O=C1c2c(O)ccc(O)c2C(=O)c2c(NCCNCCO)ccc(NCCNCCO)c21 | 3.58% (inactive) | –
35 | Cc1cc(C(C)(C)C)c(O)c(C)c1CC1=NCCN1 | 2.6% (inactive) | –
36 | CC(C)(Oc1ccc(C2CC2(Cl)Cl)cc1)C(=O)O (stereo not given) | -18.2% (inactive) | –
37 | CC(C)NCC(O)c1ccc(O)c(O)c1 (stereo not given) | 12.3% (inactive) | –
38 | Cc1cnc(C(=O)NCCc2ccc(S(=O)(=O)NC(=O)NC3CCCCC3)cc2)cn1 | -2.96% (inactive) | –
39 | O=C1N(c2ccccc2)c2ccccc2C1(Cc1ccncc1)Cc1ccncc1 | 9.16% (inactive) | –
40 | COc1ccc2c(c1)c(CC(=O)O)c(C)n2C(=O)c1ccc(Cl)cc1 | -0.41% (inactive) | –
